# Experiments:
# Test in all cases: PBM binding z-score (relative to random genomic background probes); higher = stronger binding; sequences stand for … in GC…GCGATTGACAGCGTAGAATGAAGG
# [1] = system: FXR:RXRa (NR concentration 270 nM, RXRa partner concentration 90 nM)
# Procedure, shortened: (§1)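 Scanned fluorescence from custom Agilent 4×180K protein-binding microarrays was regression-normalized. Binding z-scores use random background probes as reference. Ligand-free nuclear receptor dimers were incubated on the arrays for 1 h and detected with antibodies against each partner (one per run).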
# [2] = system: LXRa:RXRa (NR concentration 270 nM, RXRa partner concentration 90 nM)
# Procedure, shortened: as §1
# [3] = system: LXRa homodimer (NR concentration 270 nM)
# Procedure, shortened: as §1
# [4] = system: LXRb:RXRa (NR concentration 270 nM, RXRa partner concentration 90 nM)
# Procedure, shortened: as §1
# [5] = system: LXRb homodimer (NR concentration 270 nM)
# Procedure, shortened: as §1
# [6] = system: PPARa:RXRa (NR concentration 270 nM, RXRa partner concentration 90 nM)
# Procedure, shortened: as §1
# [7] = system: PPARg:RXRa (NR concentration 180 nM, RXRa partner concentration 90 nM)
# Procedure, shortened: as §1
# [8] = system: PPARg:RXRa 270nM:90nM, anti-RXR (NR concentration 270 nM, RXRa partner concentration 90 nM)
# Procedure, shortened: as §1
# [9] = system: PPARg:RXRa 30nM:10nM, anti-RXR (NR concentration 30 nM, RXRa partner concentration 10 nM)
# Procedure, shortened: as §1
# [10] = system: PPARg:RXRa 90nM:30nM, anti-RXR (NR concentration 90 nM, RXRa partner concentration 30 nM)
# Procedure, shortened: as §1
Sequence,PBM binding z-score [1],PBM binding z-score [2],PBM binding z-score [3],PBM binding z-score [4],PBM binding z-score [5],PBM binding z-score [6],PBM binding z-score [7],PBM binding z-score [8],PBM binding z-score [9],PBM binding z-score [10]
ACAGACAGGTGAGGGAAGGTAACTCAGCTGGACG,0.596,0.155,-0.368,-0.181,-0.443,0.389,0.791,-0.0319,-0.39,-0.182
CCTAGCAGGCCAGGGCCACTCAAGCATTTCGCTT,-0.787,-0.944,-0.625,-1.04,-1.61,-0.638,-0.367,-1.16,-1.24,-1.48
CCTGCTAGGTCATGGACAGCTAATCTACAGTATG,3.61,2.77,-0.434,1.75,-0.251,3.61,2.53,2.8,0.906,1.75
CCTTACGGGTCACTCCAGGTTATTGCATCGGAGT,5,7.62,2.75,5.48,0.61,4.32,3.25,3.54,1.08,2.44
CTACCAAGGTGAAGAAGGTCGTTGATTACTATTC,0.613,0.547,0.132,1.33,-0.664,1.95,0.281,0.572,-0.116,0.36
ACTATTAGTTGAGACCAGGGCAACCGATAGGTTG,0.433,-0.242,-0.0882,-0.177,0.0937,0.067,0.508,0.263,0.00186,-0.189
CCTATTACTTGACCATAAGGGCAACCGAAGCTCG,1.19,0.716,0.834,1.06,1.31,0.711,0.8,0.339,0.281,0.247
AATACAGGGTCATCGTGGGCCAGAGTACGCACAG,7.26,6.08,2.41,4.65,0.911,5.96,6.73,5.81,2.73,4.56
GCAGACAGGTGAAACGCAGGTAACTCCGGGTGGC,-0.276,0.017,-0.496,-0.36,-1.37,0.805,0.312,0.0906,-0.41,-0.188
CGAACGAGGGCATGAGTTGATAACAAATGCCGAT,0.424,0.218,-0.205,0.254,-0.653,1.44,1.53,1.35,0.389,0.841
ATATGTAGGTTAGCTGGGGTCACTCAGACTAGGC,4.47,5.35,1.4,4.08,1.05,5.03,5.15,5.18,2.81,4.46
CGTACAAGGTCAAGGTCAGTGAAAGAGACTCGAA,7.99,5.91,1.33,5.06,1.34,6.47,7.35,6.73,3.62,5.87
ATCTCTAGGTAAAGATCAGTGAAAGATCGATAGA,0.248,0.153,0.0101,0.0437,0.463,0.624,1.04,1.14,0.487,0.992
CTACCAAGGTGAACTAGGTCGTTGATTACTATTC,1.2,1,0.238,1.61,-0.516,2.59,1.12,1.6,0.168,1.05
CCTATTAGTTGACCATAAGGGCAAGCGAAGCTCG,0.766,0.114,0.254,0.218,0.573,0.369,0.36,0.458,-0.0041,0.237
CCTTACGGGTCACTCCAGGTTAAAGCATCGGAGT,5.18,7.96,2.58,5.93,0.173,4.59,3.59,4.06,1.02,2.86
ATACCAAGGTGATCGTGCGGTCGTTGATACTAAC,0.823,0.293,0.286,-0.0591,-0.308,0.0191,0.122,0.0521,-0.564,-0.232
CTTCCAAGGTCATAGGAGGTCAGTGAAGACAGAT,7.67,7.56,6.46,6,1.51,6.02,5.71,6.17,2.87,4.89
TCTTCTAGATCAAAGGTTAAGAAAGCCGAAGCCT,1.43,1.87,-0.049,2.13,0.536,4.9,7.46,8.19,8.13,8.51
CCTAGTTGATCAGGAGGTCACACACCGGATATGA,3.48,3.95,3.16,3.71,1,4.19,2.24,2.78,1.24,1.99
CCTGCTAGGTAAATGGTCAGCTAAAGCAGCTCGC,-0.299,-0.376,-0.748,-0.628,-0.539,-0.0599,0.476,1.64,0.189,1.31
TGCATGAGGTTAAAGATCAGGGAACGTGGCGTCG,3.2,2.84,0.267,1.84,0.579,3.89,4.03,4.6,2.43,4.38
TTACCAAGGTGAAAGGTCTTTGATGCACGCCTTG,1.27,1.01,-0.494,1.07,-0.549,3.54,5.56,6.21,4.99,6.07

# — the supplement of paper PMC6555819
